Reference: PubChem BioAssay (NCATS)
Inconclusive results are not listed. Activity calls are given as the source filed them. Calls follow the shape of the dose curve; as a rule, active = well fitted inhibition curve with a large enough effect; inconclusive = small, poorly fitted or top-dose-only effect; inactive = flat fitted curve, though single readings scatter.

Legend:
[1] = qHTS profiling for inhibitors of Plasmodium falciparum proliferation (AID 504749); also: nearly all actives have a fitted effect of over 60% in size;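 as to activity, negative = inhibition: 0% = DMSO vehicle and full inhibition = artemisinin control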; settings: P. falciparum in erythrocytes, SYBR Green DNA, 72 h
Summary of the method: (§1)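 SYBR Green fluorescence of parasite DNA, read after lysis and overnight dark incubation, measured growth over 72 h in erythrocyte culture at 0.3% parasitemia and 2.5% hematocrit. Data normalised to DMSO and 0.29 uM artemisinin, with plate-drift correction.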

[2] = system: 3D7; assay: as above; settings: P. falciparum in erythrocytes, SYBR Green DNA, 72 h; series mostly up to 28.7 µM
Summary of the method: as §1

[3] = system: 7G8; assay: as above; settings: P. falciparum in erythrocytes, SYBR Green DNA, 72 h; series mostly up to 28.7 µM
Summary of the method: as §1

[4] = system: AA1029; assay: as above; settings: P. falciparum in erythrocytes, SYBR Green DNA, 72 h; series mostly up to 28.7 µM
Summary of the method: as §1

[5] = system: AS120; assay: as above; settings: P. falciparum in erythrocytes, SYBR Green DNA, 72 h; series mostly up to 28.7 µM
Summary of the method: as §1

[6] = system: ATS189; assay: as above; settings: P. falciparum in erythrocytes, SYBR Green DNA, 72 h; series mostly up to 28.7 µM
Summary of the method: as §1

[7] = system: ATS95; assay: as above; settings: P. falciparum in erythrocytes, SYBR Green DNA, 72 h; series mostly up to 28.7 µM
Summary of the method: as §1

[8] = system: C2A; assay: as above; settings: P. falciparum in erythrocytes, SYBR Green DNA, 72 h; series mostly up to 28.7 µM
Summary of the method: as §1

[9] = system: CP185; assay: as above; settings: P. falciparum in erythrocytes, SYBR Green DNA, 72 h; series mostly up to 28.7 µM
Summary of the method: as §1

[10] = at 28.7 µM (top of the series), parasite line A
[11] = at 28.7 µM (top of the series), parasite line B
[12] = at 12.8 µM (top of the series), parasite line A
[13] = at 12.8 µM (top of the series), parasite line B
Potency is read from the fitted curve at half-maximal effect.

O=C(O)C1(C(=O)O)CCC1.[NH2-].[NH2-].[Pt+2]
active: Potency [3] 14100 nM
inactive: activity, negative = inhibition [1, 10] -5.41% | activity, negative = inhibition [1, 11] -0.756% | Potency [2] | Potency [4] | Potency [5] | Potency [6] | Potency [7] | Potency [8] | Potency [9]

O=C(O)CCC(=O)Nc1ccc(S(=O)(=O)Nc2nccs2)cc1
inactive: activity, negative = inhibition [1, 12] 14.2% | activity, negative = inhibition [1, 13] 11.7% | Potency [2] | Potency [3] | Potency [4] | Potency [5] | Potency [6] | Potency [7] | Potency [8] | Potency [9]

CC[C@H](c1ccc(O)cc1)[C@@H](CC)c1ccc(O)cc1
inactive: activity, negative = inhibition [1, 12] -8.43% | activity, negative = inhibition [1, 13] 3.18% | Potency [2] | Potency [3] | Potency [4] | Potency [5] | Potency [6] | Potency [7] | Potency [8] | Potency [9]

CCCCCCCC/C=C\CCCCCCCCN
inactive: activity, negative = inhibition [1, 10] 9.32% | activity, negative = inhibition [1, 11] 3.75% | Potency [2] | Potency [3] | Potency [4] | Potency [5] | Potency [6] | Potency [7] | Potency [8] | Potency [9]

CC(=O)Nc1ccc(S(=O)(=O)Nc2ccc([N+](=O)[O-])cc2)cc1
inactive: activity, negative = inhibition [1, 10] -0.674% | activity, negative = inhibition [1, 11] 0.755% | Potency [2] | Potency [3] | Potency [4] | Potency [5] | Potency [6] | Potency [7] | Potency [8] | Potency [9]

Cc1cccc(C)c1NC(=O)c1ccccc1C(=O)O
inactive: activity, negative = inhibition [1, 10] 19.5% | activity, negative = inhibition [1, 11] 8.59% | Potency [2] | Potency [3] | Potency [4] | Potency [5] | Potency [6] | Potency [7] | Potency [8] | Potency [9]

CCCCC(CC)COC(=O)c1ccc(N(C)C)cc1 (stereo not given)
inactive: activity, negative = inhibition [1, 10] 7.25% | activity, negative = inhibition [1, 11] -4.81% | Potency [2] | Potency [3] | Potency [4] | Potency [5] | Potency [6] | Potency [7] | Potency [8] | Potency [9]

CC(C)Cn1cnc2c1c(=O)n(C)c(=O)n2C
inactive: activity, negative = inhibition [1, 10] -14.6% | activity, negative = inhibition [1, 11] 1.13% | Potency [2] | Potency [3] | Potency [4] | Potency [5] | Potency [6] | Potency [7] | Potency [8] | Potency [9]

CC(=O)OC[C@H]1O[C@@H](n2ncc(=O)[nH]c2=O)[C@H](OC(C)=O)[C@@H]1OC(C)=O
inactive: activity, negative = inhibition [1, 10] 3.78% | activity, negative = inhibition [1, 11] 0.953% | Potency [2] | Potency [3] | Potency [4] | Potency [5] | Potency [6] | Potency [7] | Potency [8] | Potency [9]

CCCc1ncc(C[n+]2ccccc2C)c(N)n1
inactive: activity, negative = inhibition [1, 12] 11.9% | activity, negative = inhibition [1, 13] 12% | Potency [2] | Potency [3] | Potency [4] | Potency [5] | Potency [6] | Potency [7] | Potency [8] | Potency [9]

COc1ccccc1N1CCN(CCCCNC(=O)c2ccc(-c3ccc(C(C)=O)cc3)cc2)CC1
inactive: activity, negative = inhibition [1, 10] 15.8% | activity, negative = inhibition [1, 11] 20.5% | Potency [2] | Potency [4] | Potency [5] | Potency [6] | Potency [7] | Potency [8] | Potency [9]
active: Potency [3] 12600 nM

COc1cc(NS(=O)(=O)c2ccc(N)cc2)ncn1
inactive: activity, negative = inhibition [1, 12] 3.14% | activity, negative = inhibition [1, 13] 1.14% | Potency [2] | Potency [3] | Potency [4] | Potency [5] | Potency [6] | Potency [7] | Potency [8] | Potency [9]

Nc1ccc(S(=O)(=O)Nc2cnc3ccccc3n2)cc1
inactive: activity, negative = inhibition [1, 10] -3.4% | activity, negative = inhibition [1, 11] -11.6% | Potency [2] | Potency [3] | Potency [4] | Potency [5] | Potency [6] | Potency [7] | Potency [8] | Potency [9]

Cc1ccc(S(=O)(=O)NC(=O)NC2CCCC2)cc1
inactive: activity, negative = inhibition [1, 10] 11.1% | activity, negative = inhibition [1, 11] 9.92% | Potency [2] | Potency [3] | Potency [4] | Potency [5] | Potency [6] | Potency [7] | Potency [8] | Potency [9]

CCOc1cc(OCC)c(C(=O)CCC(=O)O)cc1OCC
inactive: activity, negative = inhibition [1, 10] 5.68% | activity, negative = inhibition [1, 11] 1.04% | Potency [2] | Potency [3] | Potency [4] | Potency [5] | Potency [6] | Potency [7] | Potency [8] | Potency [9]

CCN1/C(=C/C=C/c2sc3ccccc3[n+]2CC)Sc2ccccc21
active: Potency ([1]; parasite line A) 89.1 nM | Potency ([1]; parasite line B) 178 nM | Potency [2] 141 nM | Potency [3] 79.4 nM | Potency [4] 178 nM | Potency [5] 199 nM | Potency [6] 158 nM | Potency [7] 178 nM | Potency [8] 126 nM | Potency [9] 112 nM

CCOC(=O)[C@H](CCc1ccccc1)N[C@@H](C)C(=O)N1[C@H](C(=O)O)C[C@H]2CCCC[C@@H]21
inactive: activity, negative = inhibition [1, 10] 8.44% | activity, negative = inhibition [1, 11] 4.83% | Potency [2] | Potency [3] | Potency [4] | Potency [5] | Potency [6] | Potency [7] | Potency [8] | Potency [9]

Cc1ncc(CO)c(C=O)c1O
inactive: activity, negative = inhibition [1, 10] 0.609% | activity, negative = inhibition [1, 11] 9.9% | Potency [2] | Potency [3] | Potency [4] | Potency [5] | Potency [6] | Potency [7] | Potency [8] | Potency [9]

CC1(COc2ccc(CC3SC(=O)NC3=O)cc2)CCCCC1 (stereo not given)
inactive: activity, negative = inhibition [1, 10] 11% | activity, negative = inhibition [1, 11] -0.436% | Potency [2] | Potency [3] | Potency [4] | Potency [5] | Potency [6] | Potency [7] | Potency [8] | Potency [9]

Cc1c(-c2ccccc2)oc2c(C(=O)OCCN3CCCCC3)cccc2c1=O
inactive: activity, negative = inhibition [1, 12] 0.972% | activity, negative = inhibition [1, 13] 6.11% | Potency [2] | Potency [3] | Potency [4] | Potency [5] | Potency [6] | Potency [7] | Potency [8] | Potency [9]
